Screens: PubChem, National Center for Advancing Translational Sciences (NCATS)
hNpr1 antagonist: antagonists of human natriuretic peptide receptor Npr1; HEK293 hNpr1 GloSensor cGMP, ANP-stimulated luminescence; P16066; Potency, µM (series often up to 46.3 µM), for inactives: at the highest dose activity change, negative = inhibition, usual class: inhibitors; AID 1347048; hit rate 1.6% among 76,000; calls by dose curve; further: on the % scale 0 is the no-effect control and ±100 the full control effect; nearly all actives have a fitted effect of over 60% in size
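Compound pre-incubated 30 min at room temperature on GloSensor-loaded HEK293 cells stably carrying hNpr1 and the pGS-40F cGMP biosensor. Stimulation uses hNppA at 0.1 nM final; luminescence is taken at baseline and 20 min post-agonist.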
FLuc inh-1: Photinus pyralis luciferase inhibition; P08659; purified P. pyralis luciferase, luminescence, biochemical; Potency, µM (series often up to 115 µM), actives largely listed as inhibitors; hit rate 2.5% among 76,000; further: on the % scale 0 is the no-effect control and ±100 the full control effect; nearly all actives have a fitted effect of over 65% in size
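Luminescence read by CCD imager after adding enzyme (10nM final) to wells holding compound, titrated in qHTS. Substrates 10uM each D-luciferin and ATP; buffer 50mM Tris acetate pH 7.5, 10mM Mg acetate, Tween-20, BSA.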
NIH3T3 tox: NIH 3T3 cell cytotoxicity | NIH 3T3 viability, CellTiter-Glo ATP luminescence, 48-72 h | Potency, µM (highest dose often 96.7 µM), without a hit: at the top dose activity change, negative = cytotoxicity, actives largely listed as inhibitors | hit rate 4.3% among 94,000; further: on the % scale 0 is the no-effect control and ±100 the full control effect; nearly all actives have a fitted effect of over 55% in size
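Luminescent ATP readout (CellTiter-Glo, 10 min RT) after 48 or 72 hr compound exposure of NIH 3T3 cells seeded at 400 cells/well in 1536-well format; quantitative HTS.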
HEK293 tox: kills HEK 293 cells | HEK 293 viability, ATP luminescence (CellTiter-Glo), 48-72 h | Potency, µM (series often up to 115 µM), for inactives: top-dose activity change, negative = cytotoxicity, actives largely listed as inhibitors | hit rate 6.6% among 94,000; further: on the % scale 0 is the no-effect control and ±100 the full control effect; nearly all actives have a fitted effect of over 60% in size
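qHTS cytotoxicity; HEK 293, 250 cells/well; compound pinned; 48 or 72 hr, 37 degree Celsius, 5% CO2, 95% humidity; CellTiter-Glo, 10 min RT; luminescence (ATP).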
FLuc SDR no ATP: firefly luciferase binding stabilization, ATP absent | Purified FLuc-C-HiBiT, Nano-Glo HiBiT luminescence, no ATP | hit rate 7.8% among 1,300 | Potency, µM (highest dose often 32.7 µM), for the others: at the highest dose activation (signal gain), usual class: activators | shares compounds with FLuc inh-1; further: nearly all actives have a fitted effect of over 55% in size
FLuc SDR ATP: stabilizes firefly luciferase with ATP present; shares compounds with FLuc inh-1; purified FLuc-C-HiBiT + ATP, HiBiT complementation luminescence; Potency, µM (titrated, usually from 32.7 µM), for inactives: at the top dose activation (gain of signal), most hits filed as activators; hit rate 8.7% among 1,300; AID 1963319;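 further: signal reports ligand binding via conformational change of the enzyme rather than luciferase catalysis; % of control where 0% means no effect; nearly all actives have a fitted effect of over 55% in size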
FLuc inh-2: firefly luciferase enzyme inhibition; shares compounds with FLuc inh-1; purified FLuc-C-HiBiT enzyme, luciferin luminescence; Potency, µM (series often up to 32.7 µM), inactives show at the top dose activity change, negative = inhibition, actives largely listed as inhibitors; hit rate 42% among 1,300; AID 1963320; further: on the % scale 0 is the no-effect control and ±100 the full control effect; nearly all actives have a fitted effect of over 70% in size
The depositor's hits bear a star; i = inactive; ? = inconclusive; . = not tested or not shown; [ ] = another dose, or the depositor's remark. An excerpt weighted towards active compounds, which were near 11% of everything screened. Unless noted, the call rests on the fitted dose curve; in most records, active means well fitted curve in the direction sought with a large enough effect; inconclusive means small, poorly fitted or top-dose-only effect, or another doubt; inactive means no such curve, though single readings can be large; an effect the other way counts as inactive or inconclusive. Potency means the concentration at half of the fitted maximal effect.

SMILES	hNpr1 antagonist	FLuc inh-1	NIH3T3 tox	HEK293 tox	FLuc SDR no ATP	FLuc SDR ATP	FLuc inh-2
COc1ccc(-c2nc(C)c(CCNC(=O)c3cccs3)s2)cc1	.	.	.	.	24%	17%	?
COc1ccc(CC(=O)N2Cc3[nH]cnc3C[C@H]2c2nc(-c3ccc4ccccc4c3)no2)cc1	-5%	?	?	?	.	.	.
Cc1ccc(C(=O)N2CCN(C(=O)c3nnn4c3COC(c3ccccc3)C4)CC2)s1 (stereo not given)	-22%	i	-20%	?	.	.	.
CCN1C(=O)C2CC3(CCN(C(=O)CCOC)CC3)CN2C1=O (stereo not given)	.	.	i	-5%	.	.	.
CC(C)Cc1cc(C(=O)NCc2nc(Cc3cccs3)no2)on1	4%	i	-15%	-9%	.	.	.
COc1ccc(C(=O)NC(C(=O)NCC(C)C)C2CCN(C(=O)c3cccs3)CC2)cc1 (stereo not given)	-1%	i	-12%	-22%	.	.	.
O=C(Nc1cccnc1)c1nc2c(o1)CCN(Cc1nccs1)CC2	.	.	.	.	25%[49.3 µM]	17%[49.3 µM]	?
COc1ccccc1CN1CCC2(Cc3ccccc3CNC2=O)C1 (stereo not given)	.	.	-24%	?	.	.	.
Cc1ccc(NC(=O)c2ncn(-c3ccccc3)n2)cc1Cl	.	.	.	.	16%	13%	?
Cc1cccc(C(=O)N2CCCC(Cc3ncc(C)n3Cc3ccccc3)C2)c1 (stereo not given)	-4%	i	-12%	?	.	.	.
O=C(Cc1ccc(F)cc1)N1CCC[C@H]1c1nc(-c2ccccc2)no1	-3%	i	?	?	.	.	.
COc1cccc(-n2cc(CN(C)c3ncncn3)cn2)c1	1%	13µM*	-27%	-17%	17%	11%	-16%
COc1cccc(NC(=O)c2ccc3c(c2)N(C)C2CCCCCN2C3=O)c1 (stereo not given)	-9%	?	?	?	.	.	.
Cc1ccc(/C=C/c2nc3ccccc3[nH]2)cc1	.	.	.	.	0.39µM*	0.56µM*	0.044µM*
O=C(O)c1ccccc1-c1nc2ccccc2s1	.	.	.	.	23%	14%	-15%
Cc1noc2c(NCCCn3ccnc3)cc(-c3cccc(C(F)(F)F)c3)nc12	0%[70.6 µM]	i	?	?	.	.	.
O=C(c1ccccc1OCC1CCCN(CC2=Cc3ccccc3OC2)C1)N1CCCCC1 (stereo not given)	-17%	i	?	?	.	.	.
Cn1nc(C2CC2)cc1NC(=O)c1ccccc1F	.	.	-16%[138 µM]	i	.	.	.
Cc1ccc(-n2ncc3c(N4CCC(Cc5ccccc5)CC4)ncnc32)cc1C	.	.	.	.	13%	9%	-1%
CSc1cccc(NC(=O)c2ccc3c(c2)N(C)C2CCCN2C3=O)c1 (stereo not given)	-1%	14µM*	-27%	?	13%	?	?
O=C(Nc1ccccc1F)c1ccc(-c2ccccc2)s1	.	.	.	.	21%	?	?
COc1ccc(OC)c(C2CCN(c3ncncn3)C2)c1 (stereo not given)	4%	i	?	?	.	.	.
COCCOC1CCN(C(=O)c2ccc(Cc3c(C)noc3C)o2)CC1	-3%	i	i	-1%	.	.	.
c1ccc(-c2cc3c(cn2)NCCN(CC2CC2)C3)cc1	-8%[70.6 µM]	?	?	-26%[230 µM]	.	.	.
O=C(Nc1ccc2oc(-c3ccccc3F)nc2c1)c1ccccc1Cl	.	.	.	.	20%	17%	?
SMILES	hNpr1 antagonist	FLuc inh-1	NIH3T3 tox	HEK293 tox	FLuc SDR no ATP	FLuc SDR ATP	FLuc inh-2
CNC(=O)c1cc(C2CC2)nc2c1c(C1CCN([S+](=O)([O-])c3ccc(NC(C)=O)cc3)CC1)nn2C	.	.	-21%	?	.	.	.
O=C(NCc1ccccn1)c1ccc2nnc(-c3ccc(F)cc3)n2c1	.	.	-8%	i	.	.	.
c1ccc(-c2noc(-c3nc(C4CC4)no3)n2)cc1	?	2.5µM*	-6%	?	17%	19%	?
O=C(c1ccc(F)cc1)N1CCCN(CCn2nc3n(c2=O)CCCC3)CC1	.	.	1%	-5%	.	.	.
CCSc1ccccc1C(=O)Nc1ccc(-c2nc3ccccc3s2)c(O)c1	.	.	.	.	14%	10%	-3%
O=C(Nc1cccc(F)c1)Nc1cccc(-c2ccc(N3CCCCC3)nn2)c1	7.9µM*	0.4µM*	32µM*	?	9.9µM*	?	0.99µM*
Oc1ccccc1CN1C[C@H](O)C[C@H]1c1nc(-c2ccc(F)cc2)no1	1%[70.6 µM]	?	?	?	.	.	.
O=C(Nc1cccnc1)c1nc2c(o1)CCN(Cc1ccc(O)cc1)CC2	.	.	.	.	23%[49.3 µM]	16%[49.3 µM]	?
CCCCCNC(=O)C1CCCN1Cc1ccc(-c2cccc(OC)c2)cc1 (stereo not given)	.	.	40µM*	22µM*	.	.	.
COc1ccc(C(=O)Oc2ccc(C(c3c(C)[nH][nH]c3=O)c3c(C)[nH][nH]c3=O)cc2)cc1	.	.	.	.	9%	12%	?
CN1CCC2(CCC1=O)CN(CCCCOc1ccccc1)CCN2C (stereo not given)	6%	i	-16%	2%	.	.	.
COCCCNc1ncnc2c1CN(c1cccc(C)c1)C(=O)CN2C	.	.	-27%	-3%	.	.	.
COc1ccc(C(=O)N[C@@H]2CN(Cc3cccnc3)C[C@H]2CN(C)C)cc1F	3%	i	?	?	.	.	.
Nc1nc2c([nH]c(=O)n2C2CC(O)C(CO)O2)c(=O)[nH]1 (stereo not given)	.	.	.	.	13%	11%	6%
COC[C@@H]1CN(Cc2ccc(OC)c(C)c2)C[C@H]1C(=O)N(C)C	-8%	i	3%	-15%	.	.	.
Cc1cc(C(=O)N2CCCN(Cc3ccncc3)C(c3ccccc3)CC(=O)NCC2)n(C)n1 (stereo not given)	9%	i	-19%	-26%	.	.	.
Cc1cc2ncc(C(=O)NCCCc3ccccc3)cn2n1	.	.	-11%[138 µM]	-16%[172 µM]	.	.	.
CCOc1cccc2cc(-c3nc4ccc(C(=O)O)cc4[nH]3)c(=O)oc12	.	.	.	.	?	0.16µM*	0.16µM*
COCCN1CCOc2nc(-c3cccc(N(C)C)c3)ncc2C1=O	.	.	.	.	28%[49.3 µM]	?	?
